# Source: the supplement of paper PMC6555819
# System: THRa:RXRa (NR concentration 90 nM, RXRa partner concentration 90 nM)
# Experiment: PBM binding z-score (relative to random genomic background probes); higher = stronger binding; sequences stand for … in GC…GCGATTGACAGCGTAGAATGAAGG
# Outline: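 Custom Agilent 4×180K protein-binding microarrays carried double-stranded probes. Their 34-nt variable regions held direct-repeat seeds, single-nucleotide variants, half-site ablations and random human genomic background sequences. Arrays were incubated 1 h with ligand-free nuclear receptor dimers in PBS pH 7.4, 2% milk, 0.02% Triton X-100, 1 mM DTT, 0.2 mg/mL BSA and 0.4 mg/ml salmon testes DNA. Antibodies against each partner (one per run) detected binding, and scanned fluorescence was regression-normalized. Binding z-scores use random background probes as reference.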
row,Sequence,PBM binding z-score
1,ACTAGCAGGCCAAGTTTGGTTCACTCAAACAAAG,0.405
2,CCTACTGGGCCATCACGTCATTGATATCAACGTT,-0.192
3,ACTATTAGATGAGACGAGGGCAACCGATAGGTTG,1.42
4,GCTGATAGGTCAACTGATGGTCAGCTAAAGCTCG,2.55
5,TCGAATAGGTTAGTCGGGGCATTCAGCCAACATA,1.46
6,AGTCAAAGTCCAGGACGAGGTAACGTAAAGCACG,1.89
7,CCTTAAGGGTCACTCCAGGTTATAGCATCGGAGT,5.09
8,CAAACTAGGGCAAAGGTCAAAGTCGAGCCAACCA,3.87
9,TTACCAAGGTGAAGGTCGTTGGTCCCTCTGTAGA,2.29
10,CCTACTGGGCCCTTCAGAGGTCATTGATCATATG,2.94
11,CCTGCGAGGTCAATGGTCAGCTAAAGCAGCTCGC,3.8
12,CGAACTAGGTCAGCACAGGACAGTGAAGGATGAT,3.81
13,ATCTCTAGGTAACCAAGTTCAGGGAATGCCGAAC,1.69
14,CCTTACGGGTCACCCCAGGTTATAGCATCGGAGT,5.16
15,TCATATAGGTAAACAGGTGAAAGGCCGTAAGTTA,0.682
16,CCAAGTTGGTCAGGAGGTCACACACCGGATATGA,3.5
17,GCTCGGAGGACAAGGTCAGAGCCTTGTCCGTAGA,2.78
18,CCTCGGAGGACAACAGGAGGTCAGCGCTGCCAGA,3.14
19,CAAACTACGTCACCGGAAGGTCAAAGTCCGCATG,2.88
20,TCATATAGGTAAAAGGAGAAAGTCGGTGTGGTAA,-0.0526

row,Sequence,PBM binding z-score
1,CGTCCAAGGTCAGAGAGGACAGTGAATGCCGAGT,3.67
2,GCTAGCATGCCATTTGGGTCACTCAATGACGGGC,1.69
3,GCTCGGAGGACAAGGTCAGAGCTTTGTCCGTAGA,2.87
4,ACTATTAGTTGAGACGAGGGCGACCGATAGGTTG,1.23
5,TAGCCTAGGTCATGCGAGCCAGTATAGTGTCGGC,2.98
6,CTCGAAAGGTCGGTTGAGGTGCGTATACGGATAA,3.88
7,TAGCCTAGGTCATTCATGGGCCAGTATAGAAAGC,2.71
8,TCTTGTAGATCAACAGAGGTTAAGAAAGTGCGCT,2.55
9,TCTTGTAGATCAAGCAGGTTATGAAAGCCTGAGT,0.302
10,AGAATGAGGTTACCAAAGCTCAGGGAAACGCTTG,2.83
11,CCTCGGAGGACAGACGGTCAGAGCTGTCCGCTTT,-0.0863
12,CTCGAATGGTCGGTTGAGGTGAGTATACGGATAA,2.85
13,CGTCAAAGTTCAACTAAGGAAACGTAAAGCACGC,4.5
14,CCTATTAGTTGACCACAAGGGCAACCGAAGCTCG,1.23
15,ATATGTAGGTTAAGGGTCATTCTGGTTGGTTCGC,3.23
16,GCTTGTAGATCAAGGTGAAGAAAGACTAAGCTAA,1.04
17,TGAATGAGGTTATAAGATCAGTGAACGTTGCAAA,1.69
18,TCTTGTAGATGAATAGAGGTTAAGAAAGTGCGCT,1.72
19,GCAGACAGGTGAAACGCAGGTAACTCAAGGTGGC,1.76
20,CATACAGGGTCAGCTAGGGCAGAGTAGGGACGGC,3.69
